Laboratory results published in PubChem BioAssay AID1508622 (National Center for Advancing Translational Sciences (NCATS), 2021).
The source made the active and inactive calls. Calls follow the shape of the dose curve; as a rule, active = well fitted activation curve with a large enough effect; inconclusive = small, poorly fitted or top-dose-only effect; inactive = no such curve, though single readings can be large or run the other way.

Experiment: Confirmatory qHTS for Identification of Small Molecule Activators of Huntingtin-Antisense Promoter Activity
Settings: HEK293 HTT-AS promoter firefly luciferase reporter, 24 h; series mostly up to 57.5 µM
Method in brief: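 Activity normalized between vehicle control (0%) and zero RLU (-100%) from firefly luminescence (Dual-Glo). Compounds, up to 57.5 uM final, incubated 24 h at 37C on HEK293 reporter cells plated 24 h earlier.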

Potency, inactive:
COc1ccc(CNC(=O)c2cccc(N3CCCS3(=O)=O)c2)cc1OC
O=S(=O)(Nc1ccc(OC(F)(F)F)cc1)c1ccc(N2CCCCS2(=O)=O)cc1
CSc1ccc(CCNC(=O)c2ccc(CS(=O)(=O)c3ccc(Br)cc3)o2)cc1
CCOc1ccc(NC(=O)c2c(Nc3ccccc3C)sc(C(=O)c3ccccc3)c2N)cc1
CCC(=O)N1CCCc2cc(S(=O)(=O)N3CCC(C(=O)Nc4ccc(F)c(F)c4)CC3)ccc21
COc1ccc(OC)c(CCNC(=O)c2cnn(-c3ccc(C)cc3C)c2C2CCN(C(=O)OC(C)(C)C)CC2)c1
COc1ccc(-c2onc(C)c2C)cc1S(=O)(=O)N1CCc2ccccc21
O=C(NCCC1=CCCCC1)c1ccc2c(c1)N(Cc1cccc(Cl)c1)C(=O)c1ccccc1S2(=O)=O
CCCCOc1cccc(C(=O)N(Cc2ccc(C)o2)c2ccccn2)c1
COc1cc(CN(C(=O)c2ccc(OC(C)C)cc2)c2ccccn2)cc(OC)c1OC
COc1cc(C(=O)NCCSc2c(-c3ccccc3)[nH]c3ccccc23)cc(OC)c1OC
COc1ccc(C2=CC(c3ccccc3Cl)n3nc(-c4ccc(Cl)cc4)nc3N2)cc1 (centres undefined)
Cc1ccc(CSC2=Nc3ccccc3C3=NC(CC(=O)NC4CCCCC4)C(=O)N23)cc1 (centres undefined)
COc1ccc(OC)c(CCNC(=O)C(C)n2nc(C)c3c(C)n(-c4ccc(C)cc4)nc3c2=O)c1 (centres undefined)
Cc1cc(NC(=O)Cn2c(=O)oc3cc(S(=O)(=O)N4CCCC4)ccc32)ccc1Br
CCc1ccccc1-n1nnc(-c2nsc(NC(=O)c3ccc(C)c(C)c3)n2)c1C
Cc1cccc(N2CCN(S(=O)(=O)c3ccc4c(c3)C(C(C)C)C(=O)N4)CC2)c1C (centres undefined)
CC(=O)N1CCCc2cc(S(=O)(=O)N(C)CC(=O)Nc3ccc(F)cc3Cl)ccc21
Cc1cccc(CCNC(=O)c2c[nH]c3ccc(S(=O)(=O)Nc4ccccc4F)cc3c2=O)c1
Cc1ccc2onc(CC(=O)Nc3cccc(C(F)(F)F)c3)c2c1
O=C(NCC(c1ccc2c(c1)OCO2)N1CCN(c2ccccc2)CC1)c1ccc(F)c(F)c1 (centres undefined)
COc1cccc([C@@H](C)NCCCc2ccccc2Cl)c1
Cc1ccc(SCc2nc(-c3ccc(C(=O)NCC(C)c4ccccc4)cc3)oc2C)cc1 (centres undefined)
COc1ccc(Nc2sc(C(=O)c3ccccc3)c(N)c2C(=O)Nc2cc(C)ccc2C)c(OC)c1
Cc1ccc(CCNC(=O)C(C)n2nc(C)c3c(C)n(-c4ccc(C)cc4)nc3c2=O)cc1 (centres undefined)
CCS(=O)(=O)NCCc1sc2nc(-c3ccc(OC)cc3)nn2c1C
Cc1ccccc1-c1ccnc2c(-c3ccc(F)cc3)c(C)nn12
CCCCN(C)C(=O)C1CCCN(c2ncnc3onc(C)c23)C1 (centres undefined)
Cc1cc(C)cc(OCCn2c(C3CC(=O)N(c4ccccc4Cl)C3)nc3ccccc32)c1 (centres undefined)
COCCNc1nc(NCc2cccc(Cl)c2)c2cnn(C)c2n1
C[n+]1cc2c3c(ccc2c2ccc4cc5c(cc4c21)OCO5)OCO3
CCOc1cc(CNCCSc2nnnn2-c2ccccc2)cc(Cl)c1OC
CCCS(=O)(=O)NCCc1sc2nc(-c3ccc(Cl)cc3)nn2c1C
O=S(=O)(NCc1ccc(Cl)cc1)c1ccc(N2CCCCS2(=O)=O)cc1
Cc1cccc(NC(c2cccc(Cl)c2)c2ccc3cccnc3c2O)n1 (centres undefined)
Cc1cccc(NC(=O)c2ccc(F)c(S(=O)(=O)N(C)C3CCCCC3)c2)c1
Cc1ccc(NC(=O)C2CCCN2S(=O)(=O)c2ccc3c(c2)CCCC(=O)N3)cc1C (centres undefined)
Cc1ccc(N(C)C(=O)Cn2cnc3onc(-c4ccc(F)cc4)c3c2=O)cc1C
COc1ccc(N2CCN(C(=O)c3cc4c(-c5ccccc5F)nn(C)c4s3)CC2)cc1
